Records with an inconclusive call do not appear. Values without a mark were called inactive. Activity calls are given as the source filed them. The call rests on the fitted dose curve; in most records, active means well fitted inhibition curve with a large enough effect; inconclusive means small, poorly fitted or top-dose-only effect; inactive means no such curve, though single readings can be large or run the other way.
Potency means the concentration at half of the fitted maximal effect.

Cruzipain (Trypanosoma cruzi), sequence (P25779 123-467 limits assumed): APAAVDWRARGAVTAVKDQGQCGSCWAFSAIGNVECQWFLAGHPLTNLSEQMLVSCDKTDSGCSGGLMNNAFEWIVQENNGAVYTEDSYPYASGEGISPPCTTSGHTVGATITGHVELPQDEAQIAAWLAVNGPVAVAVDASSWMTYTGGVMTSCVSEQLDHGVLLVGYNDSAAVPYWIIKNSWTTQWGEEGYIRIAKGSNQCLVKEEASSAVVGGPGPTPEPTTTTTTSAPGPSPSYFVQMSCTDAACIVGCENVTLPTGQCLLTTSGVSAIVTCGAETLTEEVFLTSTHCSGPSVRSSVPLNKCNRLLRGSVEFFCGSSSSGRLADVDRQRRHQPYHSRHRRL

The test addresses Cruzipain (Trypanosoma cruzi) (UniProt P25779). In words: Confirmation qHTS Assay for Inhibitors of Cruzain. Further: nearly all actives have a fitted effect of over 40% in size.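 On activity change, negative = inhibition: plate controls were uninhibited enzyme control for no effect and buffer wells lacking enzyme for full effect.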 As to conditions: purified cruzain, Z-FR-AMC fluorescence, 0.01% Triton. Summed up:
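Purified cruzain, 1.5 nM, pre-incubated 15 min at room temperature with compound in 100 mM sodium acetate pH 5.5, 5 mM DTT, 0.01% Triton X-100. Then 2 uM Z-FR-AMC added; AMC fluorescence (ex 360/em 450 nm) increase over 60 s gave reaction progress.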
In general terms: In qHTS, concentration-response curves come from the screen itself.
In the case of `CC1CN(c2oc(-c3cccs3)nc2C#N)CC(C)O1` (stereo not drawn), the activity change, negative = inhibition is -79.4%. For `N#CN1CCC(NC(=O)c2cccc(C(F)(F)F)c2)CC1`, the activity change, negative = inhibition was -5.22%.

For the compound `Cc1ccccc1OCC(=O)NCC(=O)OCC(=O)c1ccc(F)cc1`, the activity change, negative = inhibition was -14.6%. Turning to `Cc1cccc(Nc2nc(C#N)nc(NC3CCCC3)n2)c1`, the Potency is 126 nM (active). The same measure, in the same setting: as for `Cc1ccccc1OCCCn1c(CCNC(=O)C2CCCCC2)nc2ccccc21`, the figure is 1000 nM (active); as for `CCN1CCN(CCCNC(=O)c2cc3c(s2)-c2ccccc2OC3)CC1`, 15800 nM (active).

On to `Cc1cc(C)cc(OCCCn2c(CCNC(=O)C3CCCCC3)nc3ccccc32)c1`, for which the Potency was 891 nM (active). With `CN(C)c1nc(C#N)nc(N(C)C)n1`, the Potency was 14100 nM (active). The same measure, in the same setting: then `CC(C)(C)Nc1nc(C#N)nc(Nc2ccccc2)n1`, with 2240 nM (active).

As to `O=C(Nc1ccc(-n2nncc2-c2ccccc2)cc1)c1ccccc1`, the activity change, negative = inhibition was -9.78%. On the same count and under the same terms, then `CCOc1ccc(CN2C(=O)c3ccccc3Sc3ccc(C(=O)NCc4ccc5c(c4)OCO5)cc32)cc1`, with 6.89%. For `O=C(O)c1c(Sc2ccccc2)c2cc(Cl)ccc2n1Cc1ccc(Cl)cc1`, the Potency is 8910 nM (active). Same read-out and setting: then `CNc1oc(Cc2ccccc2)nc1S(=O)(=O)c1ccccc1`, with 7080 nM (active). Still for that read-out and setting: then `CCCN(CCC)c1nc(N)nc(C#N)n1`, with 2510 nM (active). With `Cc1ccc2[nH]c(=O)c(CN(CCO)Cc3nnnn3Cc3ccco3)cc2c1`, the activity change, negative = inhibition was -3.64%.

Regarding `CCNc1nc(C#N)nc2c1ncn2-c1cccc(Cl)c1`, the Potency was 63.1 nM (active). Regarding `CCCCC(O)C(=O)Nc1cc(C(F)(F)F)ccc1Cl` (stereo not drawn), the activity change, negative = inhibition is -16.9%. Regarding `CC(C)(C)OC(=O)Cc1nnc(C(C(=O)OCc2ccccc2)c2ccccc2)o1` (stereo not drawn), the activity change, negative = inhibition is -12.3%. For `CC(C)(C)CNc1nc(C#N)nc(Nc2ccccc2)n1`, the Potency is 2000 nM (active). Turning to `COc1cccc(C(=O)NC2CCN(C#N)CC2)c1`, the activity change, negative = inhibition is -6.95%. Consider `N#Cc1nc(Nc2cccc3ccccc23)nc(NC2CCCC2)n1`, for which the Potency is 2820 nM (active). With `FC(F)Sc1ccc(N=C2NN=C(c3ccc4c(c3)OCCO4)CS2)cc1`, the activity change, negative = inhibition is -6.33%. Same read-out and setting: as for `CCC(C)NC(=O)c1ccc2nc(-c3cccs3)c(-c3cccs3)nc2c1` (stereo not drawn), the figure is -5.12%.

Source of the values: PubChem BioAssay AID2158 (National Center for Advancing Translational Sciences (NCATS), 2009).
